# An excerpt weighted towards active compounds, which were near 7.3% of everything screened.
# FMDV antiviral = foot and mouth disease virus antiviral activity. FMDV antiviral cell-based qHTS. Potency, µM (series often up to 57.9 µM), without a hit: at the top dose activity change, negative = inhibition, hits mostly inhibitors. hit rate 1.2% among 410,000. AID 1159524; calls by dose curve; tested in HEK293T cells; also: read-out not given here; potency is read from the fitted curve at half-maximal effect; nearly all actives have a fitted effect of over 45% in size
# HCMV antiviral = human cytomegalovirus inhibition; hit rate 4.5% among 410,000; HFF cells, HCMV-luciferase reporter, 72 h; stronger effect = lower value; activity change, negative = inhibition, % at 57.5 µM; in the data active = activity change below about -60%; inconclusive = no clear call, values can overlap the other calls; inactive = above about -39%
#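 Cell-based, HFFs, 1000 cells/well, 16 h 37C; cpds in DMSO + HCMV-luc, MOI 1 PFU/cell; 72 h 37C; OneGlo luminescence after 5 min RT; norm. to buffer vs Salinomycin 10uM.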
# VACV mCherry inh = inhibitors of vaccinia virus infection (mCherry reporter signal). Vaccinia virus mCherry reporter infection, fluorescence. hit rate 0.63% among 310,000. AID 720579. Potency, µM (titrated, usually from 36.5 µM), for inactives: top-dose activity change, negative = inhibition, usual class: inhibitors; calls by dose curve; tested in A549 cells; also: potency is read from the fitted curve at half-maximal effect; nearly all actives have a fitted effect of over 35% in size
# HCV inhibitor = inhibitors of hepatitis C virus infection. Huh7.5.1 HCVcc-Cre infection, luciferase reporter, 44 h. Potency, µM (titrated, usually from 41.8 µM), without a hit: at the highest dose activity change, negative = inhibition, actives largely listed as inhibitors. hit rate 3.4% among 340,000. AID 651820; active = well fitted inhibition curve with a large enough effect; inconclusive = small, poorly fitted or top-dose-only effect, or another doubt; inactive = no such curve, though single readings can be large or run the other way; also: potency is read from the fitted curve at half-maximal effect
#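 Antiviral activity was scored by luciferase reporter output from cells infected with HCVcc-Cre (~0.5 moi) in presence of compound, 44 h infection period, cells seeded 1,000/well 4 h prior.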
# Vaccinia Venus = inhibitors of vaccinia virus (Venus reporter); Potency, µM (titrated, usually from 36.5 µM), without a hit: at the top dose activity change, negative = inhibition, most hits filed as inhibitors; AID 720580; Vaccinia virus Venus reporter expression, fluorescence; hit rate 0.46% among 330,000; calls by dose curve; tested in A549 cells; also: potency is read from the fitted curve at half-maximal effect; nearly all actives have a fitted effect of over 30% in size
# * = called active by the depositor; i = inactive; u = inconclusive; x = no result shown; [ ] = another dose, or the depositor's remark. % is scaled to controls: 0 for no effect and ±100 for the full control effect.
SMILES,FMDV antiviral,HCMV antiviral,VACV mCherry inh,HCV inhibitor,Vaccinia Venus
CC(C)C(=O)Nc1nc2cc3c(cc2s1)OCO3,-3%,-11,u,u,-4%
CCOC(=O)c1sc(SC)c2c1CCC/C2=N/OC,4%,3,-12%,u,6%
O=C(CCc1nnc2n(Cc3ccccc3)c(=O)c3ccccc3n12)NCCCN1CCCCC1,6%,-62*,-17%,-15%,-11%
CCOC(=O)C1=C(C)NC(C)=C(C(=O)OC)C1c1ccco1 (configuration not stated),-4%,35,i,-10%,-10%
CCOC(=O)c1cc(-c2ccccc2)nc2c1c(C)nn2-c1ccccn1,0%,-8,x,10µM*,u
COc1cccc(N(CC(=O)Nc2cccnc2)S(C)(=O)=O)c1,2%,-103*,i,9%,-6%
COCCn1c(SCCOc2ccccc2)nc2ccccc2c1=O,25µM*,-18,-19%,u,-10%
CC(=O)Nc1ccc(S(=O)(=O)Oc2ccc(/C=N/NC(=O)c3ccc(Cl)cc3)cc2)cc1,u,-4,u,4µM*,-30%
O=C(/C=C/c1cn(-c2ccccc2)nc1-c1cccnc1)N1CCCC1,11%,17,x,-24%,x
CC(=O)c1ccc(NC(=O)CN2CCC(C(=O)c3ccc(F)cc3)CC2)cc1,-5%,17,-19%,u,-10%
Brc1cnc(N2CCCC2)nc1N1CCOCC1,-17%,34,x,22µM*,x
N#Cc1c(Cl)nc2c(c1C#N)CCCC2,-23%,-75*,-7%,-20%,-20%
CC(C)C[C@H]1CN=C(Nc2ccccc2)N1CCc1cccc(F)c1,0%,x,u,u,u
CCN(CC)S(=O)(=O)c1ccc(N2CCN(C)CC2)c(NC(=O)Nc2ccc(C)cc2)c1,14%,19,-17%,-13%,-16%
O=C(Nc1cccc(Cl)c1)Nc1csc([N+](=O)[O-])c1,u,-97*,-27%,u,-27%
FC(F)(F)c1cc(CCN2CCNC[C@H]2Cc2cccc3ccccc23)cc(C(F)(F)F)c1,-28%,-80*,u,u,-28%
C/C(=N\NC(=S)NC(C)C)c1ccccc1OC(F)F,-11%,-114*,-12%,14µM*,-13%
Cc1ccc(Nc2cc(C)nc3nc(C)nn23)c(C)c1,0.71µM*,-12,x,-7%[8.37 µM],x
CCOc1ccc(N2C(=O)c3[nH]nc(-c4ccc(OC)cc4)c3C2c2cccs2)cc1 (configuration not stated),40µM*,-95*,u,x,u
COC(=O)CCn1nnc(-c2ccc(C(C)C)cc2)n1,u,-62*,x,-1%,x
COc1cc(/C=C/C(=O)Nc2ccc(S(=O)(=O)Nc3onc(C)c3C)cc2)cc(OC)c1OC,-13%,-5,x,-6%,x
Cc1[nH]n(-c2ncc(-c3ccc(Cl)cc3)s2)c(=O)c1C(c1ccc(Cl)cc1)C(C#N)C#N (configuration not stated),u,x,i,10%,-11%
O=C(CSC1=NCCS1)Nc1ccnc2ccccc12,x,-73*,u,u,-29%
CCOC(=O)c1c(C)cc(O)c(C=O)c1O,-3%,x,-14%,x,-9%
CCCSc1nnc(Sc2nnnn2-c2ccccc2)s1,u,-78*,x,u,x
SMILES,FMDV antiviral,HCMV antiviral,VACV mCherry inh,HCV inhibitor,Vaccinia Venus
COc1ccc(NC(=O)c2cccc([N+](=O)[O-])c2)cc1,27%,6,i,u,-8%
CC(C)C(=O)Nc1cccc(C(=O)NCc2ccc3c(c2)OCO3)c1,-17%,46,x,u,x
CCC(=O)NC(c1ccc(OC)cc1)c1cc(Cl)c2cccnc2c1O (configuration not stated),-19%,34,u,2.5µM*,u
CC(=O)N1CCc2cc(CNC(=O)Nc3ccc(Br)c(C)c3)ccc21,-22%,-3,-11%,x,0%
CCc1cc(/C(Cc2ccccn2)=N\O)c(O)cc1O,-23%,u,x,22µM*,x
CC1(C)CC(=O)c2c(nc(SCC(=O)Nc3nsc(-c4ccccc4)n3)c(C#N)c2-c2ccccc2)C1,-22%,-1,-15%[1.46 µM],u,-19%
Cc1cccc(OCC(=O)NCC2(N3CCN(C)CC3)CCCCC2)c1,-4%,-32,0%,x,-7%

# High-throughput results as filed in PubChem BioAssay.
